Here are results for twelve compounds from PubChem BioAssay (Tox21).

Assay [1] can be described thus: qHTS assay to identify small molecule agonists of the RXR signaling pathway - cell viability counter screen (AID 1159529). Also: nearly all actives have a fitted effect of over 50% in size. Also: potency is read from the fitted curve at half-maximal effect.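 As to activity change, negative = cytotoxicity: HEK 293T cells carrying an RXR-alpha UAS beta-lactamase reporter; series mostly up to about 77 µM.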 An outline of the steps: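 Counter screen: CellTiter-Glo luminescence. Cells: RXR-alpha-UAS-bla HEK 293T. Medium: 2% charcoal-stripped FBS. Treatment: 16 h, 37 C. Reagent incubation: 30 min, RT.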
On the technique in general: In qHTS, concentration-response curves come from the screen itself.

Assay [2] in a line: qHTS assay to identify small molecule antagonists of the retinoid acid receptor (RAR) signaling pathway - cell viability counter screen (AID 1159551). Also: nearly all actives have a fitted effect of over 35% in size. Also: potency is read from the fitted curve at half-maximal effect. The gist of the method:
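Cytotoxicity counter screen in C3RL4 cells: 6 h compound exposure with 1 uM retinol (final), viability from cellular ATP by luminescence.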

Assay [3] in a line: qHTS assay to identify small molecule antagonists of the retinoic acid receptor (RAR) signaling pathway (AID 1159552; also: nearly all actives have a fitted effect of over 50% in size; also: potency is read from the fitted curve at half-maximal effect). The gist of the method: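 Antagonism of retinol-induced RARE reporter activity was measured in C3RL4 cells. Exposure to compounds and 1 uM final retinol lasted 6 hr at 37 C, with luminescence as endpoint.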
Assay [4] can be described thus: qHTS assay to identify small molecule agonists of the retinoic acid receptor (RAR) signaling pathway (AID 1159553). The gist of the method:
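Agonist activity was scored in C3RL4 cells bearing a retinoic acid response element luciferase construct. Cells were treated with compounds for 6 hr at 37 C, and luciferase signal was measured as luminescence.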

Assay [5] in a line: qHTS assay to identify small molecule antagonists of the estrogen related receptor (ERR) signaling pathway from Tox21 library - cell viability counter screen (AID 1224834). Also: nearly all actives have a fitted effect of over 30% in size. Also: potency is read from the fitted curve at half-maximal effect. The gist of the method: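 Cytotoxicity of test substances is gauged in the same ERR cells used for the antagonist screen, after 17.5 h of compound treatment at 37 C, by CellTiter-Fluor fluorescence measured after 30 min.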

For assay [6], the target named is Luciferin 4-monooxygenase (Photinus pyralis) (UniProt P08659). Put plainly: qHTS assay to identify small molecule inhibitors of firefly luciferase (AID 1224835). Also: series mostly up to about 120 µM; nearly all actives have a fitted effect of over 25% in size. An outline of the steps: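 Quantitative HTS format; KM concentrations of both substrates. Purified P. pyralis FLuc activity quantified from luminescence images.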
Assay [7] can be described thus: qHTS assay to identify small molecule antagonists of the estrogen related receptor signaling pathway with the pleiotropic PPARgamma coactivator (PGC) from Tox21 10K library - cell viability counter screen (AID 1224840; active = well fitted cell-killing curve with a large enough effect in the repeat runs, not every such curve was filed as active; also: nearly all actives have a fitted effect of over 40% in size; also: potency is read from the fitted curve at half-maximal effect). The gist of the method: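 Step one, plate 2,000 PGC/ERR cells per well; step two, incubate 6 h at 37 C/5% CO2; step three, pin-transfer compounds; step four, incubate 17.5 h; step five, add CellTiter-Fluor and read fluorescence after 30 min.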

The nature of assay [8]: qHTS assay to identify small molecule agonists of the estrogen related receptor signaling pathway with the pleiotropic PPARgamma coactivator (PGC) from Tox21 10K library (AID 1224842). Also: nearly all actives have a fitted effect of over 15% in size. An outline of the steps:
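PGC/ERR reporter cells (NTP line) were seeded 2,000 per well, rested 6 h at 37 C/5% CO2, then pin-dosed with compounds in DMSO for 18 h at 37 C; luciferase read by One-Glo luminescence after 30 min at room temperature.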

Assay [9] in a line: qHTS assay to identify small molecule agonists of the constitutive androstane receptor (CAR) signaling pathway - cell viability counter screen (AID 1224836). Also: series mostly up to about 92 µM; nearly all actives have a fitted effect of over 45% in size. The gist of the method:
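Double-stable HepG2 hepatoma cells (hCAR plus CYP2B6-2.2kb) are treated for 23 h at 37 C with test compounds in 15-point concentration series. PK11195 at 0.75 uM final is co-added. Cell viability is quantified by CellTiter-Fluor.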

A short description of assay [10]: qHTS assay to identify small molecule antagonists of the constitutive androstane receptor (CAR) signaling pathway - cell viability counter screen (AID 1224837). Also: series mostly up to about 92 µM; nearly all actives have a fitted effect of over 45% in size. An outline of the steps:
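Multiplexed cytotoxicity read-out for the CAR antagonist screen: double-stable HepG2-CYP2B6-hCAR cells co-treated with 50 nM CITCO (final) and compound over 15 concentrations, incubated 23 hr, then assessed by CellTiter-Fluor fluorescence.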

Assay [11] concerns the target Nuclear receptor subfamily 1 group I member 3 (Homo sapiens) (UniProt Q14994). Put plainly: qHTS assay to identify small molecule antagonists of the constitutive androstane receptor (CAR) signaling pathway (AID 1224838). Also: nearly all actives have a fitted effect of over 40% in size. The gist of the method:
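Compounds were titrated across 15 concentrations onto HepG2 cells double-stably expressing hCAR and a CYP2B6-2.2kb reporter, together with 50 nM CITCO (final). After 24 h at 37 C, luciferase activity was measured by luminescence.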

Assay [12] concerns the target Thyrotropin receptor (Homo sapiens) (UniProt P16473). The assay can be described thus: qHTS assay to identify small molecule agonists of the thyroid stimulating hormone receptor (TSHR) signaling pathway (AID 1224843; calls by dose curve; also: nearly all actives have a fitted effect of over 45% in size; also: potency is read from the fitted curve at half-maximal effect). The gist of the method:
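Cell line HEK293 with TSHR; density 800/well. Exposure 30 min RT. Readout HTRF cAMP (cAMP-d2/anti-cAMP-cryptate), 1 h RT before reading.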

The target of assay [13] is Nuclear receptor subfamily 1 group I member 3 (Homo sapiens) (UniProt Q14994). Put plainly: qHTS assay to identify small molecule agonists of the constitutive androstane receptor (CAR) signaling pathway (AID 1224839). Also: nearly all actives have a fitted effect of over 15% in size. Also: potency is read from the fitted curve at half-maximal effect.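 As to activation: HepG2 cells stably carrying human CAR and a CYP2B6 luciferase reporter; series mostly up to about 92 µM.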 The gist of the method:
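Readout: firefly luciferase luminescence via ONE-Glo. System: HepG2 double-stable for hCAR and CYP2B6-2.2kb. Conditions: 15-point compound titration, PK11195 at 0.75 uM final, 24 h incubation.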

The nature of assay [14]: qHTS assay to identify small molecule antagonists of the estrogen related receptor signaling pathway with the pleiotropic PPARgamma coactivator (PGC) from Tox21 10K library (AID 1224841; call rule not given here; also: series mostly up to about 92 µM; actives are mostly falling curves and most rising ones were filed inactive; nearly all actives have a fitted effect of over 50% in size). The gist of the method:
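Antagonism in this quantitative HTS is taken from loss of luciferase signal in PGC/ERR cells. Cells (2,000/well) are treated with compounds in DMSO after a 6 h settling period and read by One-Glo luminescence after 18 h.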

Values joined by “and” are separate entries in the source; they are usually repeats but may differ in a detail not shown here. Equal entries are not always repeated. Records with an inconclusive call do not appear. Where a structure was tested more than once in an assay, its records may differ in their call. Active and inactive are the calls of the source. Unless noted, calls follow the shape of the dose curve; as a rule, active = well fitted curve in the direction sought with a large enough effect in the repeat runs; inconclusive = weak or mixed curves; inactive = no such curve, though single readings can be large; an effect the other way counts as inactive or inconclusive.
% is scaled to controls: 0 for no effect and ±100 for the full control effect.

Nuclear receptor subfamily 1 group I member 3 (Homo sapiens), sequence (Q14994 whole entry, looked up): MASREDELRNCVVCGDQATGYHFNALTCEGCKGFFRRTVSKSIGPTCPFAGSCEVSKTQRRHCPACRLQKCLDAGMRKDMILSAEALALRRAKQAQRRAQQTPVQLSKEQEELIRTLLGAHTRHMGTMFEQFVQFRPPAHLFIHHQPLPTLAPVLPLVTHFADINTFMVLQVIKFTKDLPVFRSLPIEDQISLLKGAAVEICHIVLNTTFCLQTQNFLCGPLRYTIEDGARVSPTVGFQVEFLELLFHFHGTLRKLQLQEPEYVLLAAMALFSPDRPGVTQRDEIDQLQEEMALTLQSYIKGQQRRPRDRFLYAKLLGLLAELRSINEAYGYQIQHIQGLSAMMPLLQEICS
Thyrotropin receptor (Homo sapiens), sequence (P16473 whole entry, looked up): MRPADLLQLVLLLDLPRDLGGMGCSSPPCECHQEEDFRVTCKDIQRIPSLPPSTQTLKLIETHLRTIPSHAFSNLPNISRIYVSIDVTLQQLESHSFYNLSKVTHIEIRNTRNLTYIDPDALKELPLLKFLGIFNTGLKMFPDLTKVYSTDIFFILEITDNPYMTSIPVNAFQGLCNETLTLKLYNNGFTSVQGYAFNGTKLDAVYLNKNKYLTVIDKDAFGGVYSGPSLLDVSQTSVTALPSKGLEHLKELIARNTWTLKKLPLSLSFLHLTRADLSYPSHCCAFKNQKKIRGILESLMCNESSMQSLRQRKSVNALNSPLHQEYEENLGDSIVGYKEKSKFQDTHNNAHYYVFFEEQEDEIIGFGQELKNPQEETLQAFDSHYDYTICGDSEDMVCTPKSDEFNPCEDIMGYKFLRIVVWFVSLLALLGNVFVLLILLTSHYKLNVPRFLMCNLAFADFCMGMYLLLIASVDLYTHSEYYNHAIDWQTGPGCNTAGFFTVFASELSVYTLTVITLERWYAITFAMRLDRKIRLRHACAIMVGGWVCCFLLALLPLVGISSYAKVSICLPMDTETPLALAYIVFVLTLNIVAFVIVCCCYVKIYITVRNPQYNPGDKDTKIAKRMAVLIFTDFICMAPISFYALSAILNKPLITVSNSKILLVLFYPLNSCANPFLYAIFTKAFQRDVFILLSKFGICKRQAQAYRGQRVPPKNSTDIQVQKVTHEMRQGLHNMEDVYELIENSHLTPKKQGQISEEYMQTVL
Luciferin 4-monooxygenase (Photinus pyralis), sequence (P08659 whole entry, looked up): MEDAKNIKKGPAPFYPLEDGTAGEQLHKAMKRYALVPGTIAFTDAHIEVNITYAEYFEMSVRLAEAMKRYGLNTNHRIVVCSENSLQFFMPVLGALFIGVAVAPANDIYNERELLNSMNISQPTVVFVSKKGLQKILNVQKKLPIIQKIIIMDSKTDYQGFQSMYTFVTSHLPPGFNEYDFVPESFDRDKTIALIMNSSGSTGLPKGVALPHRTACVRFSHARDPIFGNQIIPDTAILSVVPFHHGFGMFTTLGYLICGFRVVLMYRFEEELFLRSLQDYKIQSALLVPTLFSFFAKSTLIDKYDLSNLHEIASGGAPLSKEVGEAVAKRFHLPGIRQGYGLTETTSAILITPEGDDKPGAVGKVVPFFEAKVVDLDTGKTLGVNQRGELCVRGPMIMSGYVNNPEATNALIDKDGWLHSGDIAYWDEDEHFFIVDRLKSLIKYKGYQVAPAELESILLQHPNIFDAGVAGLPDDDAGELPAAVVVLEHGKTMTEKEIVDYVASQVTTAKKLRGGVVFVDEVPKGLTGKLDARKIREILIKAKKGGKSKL

For `CCCCCCCCCCCCCCn1cc[n+](C)c1`, the Potency was 19.5 µM (active) in assay [1]; 54.6 µM (active) and 60.4 µM (active) in assay [2]; 13.7 µM (active) and 24.1 µM (active) and inactive in assay [3]; 27.4 µM (active) and 30.3 µM (active) in [5]; 27.4 µM (active) and 30.3 µM (active) in [7]. The Potency result in [4], in [6] and in assay [8] was “inactive” each time.

In the case of `Clc1c(Cl)c(Cl)c(Cl)c(Cl)c1Cl`, the figures for the activity change, negative = cytotoxicity in assay [1], in assay [2] and in [10] were 0.339% [at 6.97 µM] (inactive), 0.805% [at 8.39 µM] (inactive) and 2.2% [at 8.39 µM] (inactive), respectively. For the same compound, the activity, negative = inhibition is 2.67% [at 8.39 µM] (inactive) in assay [3] and 2.04% [at 8.39 µM] (inactive) in [11]. Moreover, the activation in assay [4] was -1.82% [at 8.36 µM] (inactive); in assay [12], -17.5% [at 8.39 µM] (inactive). For the same compound, the results for the viability change, negative = cytotoxic in assay [5], in assay [9] and in assay [7] were 3.08% [at 8.39 µM] (inactive), -2.28% [at 8.39 µM] (inactive) and 8.1% [at 8.39 µM] (inactive), respectively. The activity change, negative = inhibition in assay [6] was 2.81% [at 10.5 µM] (inactive).

On to `ClCBr`, for which the Potency entry in [1], in assay [2], in [3], in [4], in assay [5] and in assay [6] was “inactive” each time. The Potency result in assay [9], in assay [10], in assay [11], in [7] and in assay [12] was “inactive” each time.

`CCN(CC)C(=O)N[C@@H]1C=C2c3cccc4[nH]cc(c34)C[C@@H]2N(C)C1`: the Potency result in assay [1], in assay [2], in assay [3], in [4], in assay [5] and in [6] was “inactive” throughout. The Potency result in assay [9], in assay [10], in assay [11], in [7] and in assay [12] was “inactive” in each case.

As to `C=CC(=C)C`, the Potency entry in [1], in assay [2], in [3], in assay [4], in assay [5] and in assay [6] was “inactive” in each case. Moreover, the Potency result in assay [9], in assay [10], in assay [7] and in [12] was “inactive” in each case.

Regarding `O=C(Nc1ccc(F)cc1F)c1cccnc1Oc1cccc(C(F)(F)F)c1`, the Potency result in [1], in assay [2], in assay [3], in assay [4], in [5] and in [6] was “inactive” in each case. The Potency entry in assay [9], in assay [10] and in [7] was “inactive” in each case. The Potency in assay [12] is 37.8 µM (active).

For the compound `C#CC1(O)CCCCC1`, the Potency result in assay [1], in assay [2], in assay [3], in [4], in assay [5] and in [6] was “inactive” in each case. Further, the Potency entry in assay [9], in [10], in assay [7], in assay [8] and in assay [12] was “inactive” throughout.

As for `C#CCO`, the Potency result in assay [1], in assay [2], in assay [3], in [4], in [5] and in [6] was “inactive” throughout. In addition, the Potency entry in assay [9], in [10], in [11], in assay [7] and in assay [12] was “inactive” throughout.

For `COP(=S)(OC)Oc1nc(Cl)c(Cl)cc1Cl`, the Potency result in assay [1], in assay [2], in [3], in assay [4], in [5] and in assay [9] was “inactive” in each case. Moreover, the Potency entry in [10], in [11], in assay [7] and in [12] was “inactive” in each case.

In the case of `Brc1cccc(-c2ccccc2)c1`, the Potency entry in assay [1], in [2], in [3], in assay [4], in [5] and in [9] was “inactive” in each case. The Potency result in [10], in [11], in assay [13], in assay [7] and in [14] was “inactive” each time.

As to `CC(C)=CCN1CC[C@@]2(C)c3cc(O)ccc3C[C@@H]1[C@@H]2C`, the Potency result in assay [1], in [2], in [3], in [4], in [5] and in [9] was “inactive” throughout. Besides, the Potency result in assay [10], in assay [7] and in [12] was “inactive” throughout.

In the case of `O=[N+]([O-])c1cccc2cccc([N+](=O)[O-])c12`, the Potency entry in assay [1], in assay [2], in [4], in assay [6], in assay [9] and in [10] was “inactive” in each case. Besides, the Potency entry in assay [11] and in assay [7] was “inactive” throughout. For the same compound, the Potency in [3] and in [13] was 54.7 µM (active) each time.
